For 5 compounds, composite z-score, composite Z-score and z-score results are on record in PubChem BioAssay.

Activity calls are given as the source filed them.

The target of assay [1] is Albumin (Bos taurus) (UniProt P02769). In words: bovine serum albumin binders on microarray, profiling panel, artefact control for SMM control protein annotation, biochemical, small-molecule microarray, Alexa647 label, 635/667 nm fluorescence (AID 1118).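 Further: score merges 667 nm emission intensity and signal-to-noise per printed compound spot.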 The following applies: BSA-A647 binding, fluorescence 635 nm, higher = more signal.
Assay [2] is described as follows: small-molecule microarray binders of probe aXIP, primary screen, biochemical, NeuroSMM set, 635/667 nm fluorescence (AID 1119).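 Further: probe is the protein aXip251-270 applied at 1 µg/mL to compound-printed slides; binding of probe to printed compounds measured as 667 nm fluorescence plus signal to noise.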 The following applies: higher = more signal, called active from +8 up or from −8 down.
Assay [3] is described as follows: small-molecule binders of probe aNOTCH3, primary screen, biochemical, small-molecule microarray, 635/667 nm fluorescence (AID 1120).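 Further: probe is a biotin-tagged antibody raised against NOTCH3 rather than NOTCH3 protein; score merges spot fluorescence near 667 nm with spot signal to noise.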 The following applies: higher = more signal.
Assay [4] in a line: small-molecule binders of probe aNOTCH2, primary screen, biochemical, small-molecule microarray, 635/667 nm fluorescence (AID 1121).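 Further: score merges feature fluorescence read at 667 nm with its signal to noise.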 The following applies: higher = more signal.
The target in assay [5] is Carbonic anhydrase 2 (Homo sapiens) (UniProt P00918). In words: CAII small-molecule binders, profiling panel, biochemical, small-molecule microarray, Alexa647-labelled CAII (AID 1122). The following applies: CAII-A647 binding fluorescence, higher = more signal.
A short description of assay [6]: COS7 lysate on small-molecule microarray, probe aHis, 635 nm (AID 1123).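 Further: z-score combines 667nm fluorescence intensity with signal-to-noise per printed compound spot.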 The following applies: COS7 cell lysate, fluorescence, higher = more signal.
The nature of assay [7]: compound binding in COS7 lysate, probe aLAP1, primary screen, cell lysate, small-molecule microarray (AID 1124).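 Further: lysate comes from COS7 cells expressing LAP1 and is applied at 0.3 µg/mL; score merges spot fluorescence near 667 nm with signal-to-noise over triplicate slides.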 The following applies: probe aLAP1, fluorescence, higher = more signal.
In assay [8] the test system is Sam68 (KHDRBS1). In words: Sam68 small-molecule binders, primary screen, biochemical, small-molecule microarray, 635 nm fluorescence (AID 1125).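 Further: score merges 667 nm channel intensity with signal to noise over triplicate slides.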 The following applies: small-molecule microarray binding, higher = more signal.
Assay [9] deals with Chordin-like protein 2 (CHRDL2). In words: CHRDL2 small-molecule binders, primary screen, biochemical, small-molecule microarray, 635 nm fluorescence (AID 1126).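 Further: printed compound slides probed with Chrdl2 protein at 4 µg/mL for 1 h at 4 C; score merges 667 nm emission intensity with signal to noise over three replicate slides.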 The following applies: small-molecule microarray binding, fluorescence 635 nm; higher = more signal.
The target in assay [10] is Concanavalin-A (Canavalia ensiformis) (UniProt P02866). Description: ConA small-molecule binders, primary screen, artefact control for SMM control protein annotation, biochemical, small-molecule microarray, Alexa647 label, 635 nm (AID 1127).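 Further: z combines 667 nm emission intensity with signal-to-noise across three replicate slides.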 The following applies: ConA-A647 binding fluorescence, higher = more signal.
Assay [11] in a line: anti-His antibody binders, primary screen, artefact control for SMM control protein annotation, biochemical, small-molecule microarray, 635 nm fluorescence (AID 1128).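 Further: score merges feature fluorescence with signal-to-noise for each printed compound spot.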 The following applies: anti-His Alexa647 antibody binding, higher = more signal.
Assay [12] relates to Human papillomavirus type 1a E7 protein (residues 1-88). Description: HPV1a E7 small-molecule binders, primary screen, biochemical, small-molecule microarray, residues 1-88, 635 nm (AID 1129). The following applies: small-molecule microarray binding, fluorescence 635 nm; higher = more signal.
The target in assay [13] is Focal adhesion kinase 1 (Homo sapiens) (UniProt Q05397). Description: small-molecule microarray binders of FAK, primary screen, biochemical, 635/667 nm fluorescence, BSA, DTT (AID 1130).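 Further: composite of spot emission at 667 nm and signal to noise over triplicate slides.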 The following applies: PTK2 binding, 635 nm fluorescence, higher = more signal.
Assay [14] concerns Fibrinogen (Alexa647-labelled). In words: fibrinogen binders on compound microarrays, profiling panel, artefact control for SMM control-protein annotation, biochemical, small-molecule microarray, 635/667 nm fluorescence (AID 1131).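 Further: z-score merges 667 nm fluorescence with per-spot signal-to-noise over triplicate slides.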 The following applies: fibrinogen-A647 binding fluorescence, higher = more signal.
The target of assay [15] is Follistatin (Homo sapiens) (UniProt P19883). Description: follistatin binders on small-molecule microarrays, primary screen, biochemical, small-molecule microarray, 635/667 nm fluorescence (AID 1132). The following applies: FST binding, 635 nm fluorescence, higher = more signal.
For assay [16], the target named is Fibroblast growth factor 2 (Homo sapiens) (UniProt P09038). In words: FGF2 binders on small-molecule microarrays, primary screen, biochemical, small-molecule microarray, 635/667 nm fluorescence (AID 1133). The following applies: small-molecule microarray binding, FGF2, fluorescence 635/667; higher = more signal.
A short description of assay [17]: mitochondrial membrane potential change in A549 cells, profiling panel, cell-based, JC-1 fluorescence, basal, 24 h, 100 nL (AID 1138).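 Further: A549 lung adenocarcinoma cells under basal conditions with no added stimulus; test concentration not given here.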 The following applies: higher = more signal.
Assay [18] deals with Lefty1. In words: Lefty1 binders on small-molecule microarrays, primary screen, biochemical, small-molecule microarray, 635/667 nm fluorescence (AID 1139). The following applies: small-molecule microarray binding, fluorescence 635/667; higher = more signal.
For assay [19], the system named is wheat germ agglutinin (Triticum aestivum), Alexa647-labelled. Description: wheat germ agglutinin binders on compound microarrays, profiling panel, artefact control for SMM control-protein annotation, biochemical, small-molecule microarray, 635/667 nm fluorescence (AID 1140).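 Further: score merges 667 nm feature emission with signal to noise over triplicate slides.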 The following applies: WGA-A647 binding, 635 nm fluorescence, higher = more signal.
For assay [20], the target named is Luciferin 4-monooxygenase (Photinus pyralis) (UniProt P08659). Description: firefly luciferase enzyme inhibitors, primary screen, biochemical, luminescence, purified enzyme, 2006 set (AID 1141).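 Further: cell-free assay with purified firefly luciferase at 100 ng per well in PBS; test concentration not given here.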 The following applies: SteadyGlo luminescence, 30 min, higher = more signal, called active from +8 up or from −8 down.
Chain of Luciferin 4-monooxygenase (Photinus pyralis) (P08659 whole entry, looked up): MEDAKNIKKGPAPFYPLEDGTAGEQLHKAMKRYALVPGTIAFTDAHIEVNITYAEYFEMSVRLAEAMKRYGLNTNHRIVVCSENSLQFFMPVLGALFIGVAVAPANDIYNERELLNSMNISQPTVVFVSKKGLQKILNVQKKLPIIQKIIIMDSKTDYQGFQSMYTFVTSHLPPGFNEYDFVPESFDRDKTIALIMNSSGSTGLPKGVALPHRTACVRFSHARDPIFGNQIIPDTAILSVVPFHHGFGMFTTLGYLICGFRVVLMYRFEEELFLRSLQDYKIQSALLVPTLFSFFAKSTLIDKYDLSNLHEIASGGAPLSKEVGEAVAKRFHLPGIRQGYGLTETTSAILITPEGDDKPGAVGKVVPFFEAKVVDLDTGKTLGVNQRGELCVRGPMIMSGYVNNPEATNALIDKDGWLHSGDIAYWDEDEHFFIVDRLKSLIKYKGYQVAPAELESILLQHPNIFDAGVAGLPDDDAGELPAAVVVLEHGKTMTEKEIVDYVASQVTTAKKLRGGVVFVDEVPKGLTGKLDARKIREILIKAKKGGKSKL

Chain of Focal adhesion kinase 1 (Homo sapiens) (Q05397 whole entry, looked up): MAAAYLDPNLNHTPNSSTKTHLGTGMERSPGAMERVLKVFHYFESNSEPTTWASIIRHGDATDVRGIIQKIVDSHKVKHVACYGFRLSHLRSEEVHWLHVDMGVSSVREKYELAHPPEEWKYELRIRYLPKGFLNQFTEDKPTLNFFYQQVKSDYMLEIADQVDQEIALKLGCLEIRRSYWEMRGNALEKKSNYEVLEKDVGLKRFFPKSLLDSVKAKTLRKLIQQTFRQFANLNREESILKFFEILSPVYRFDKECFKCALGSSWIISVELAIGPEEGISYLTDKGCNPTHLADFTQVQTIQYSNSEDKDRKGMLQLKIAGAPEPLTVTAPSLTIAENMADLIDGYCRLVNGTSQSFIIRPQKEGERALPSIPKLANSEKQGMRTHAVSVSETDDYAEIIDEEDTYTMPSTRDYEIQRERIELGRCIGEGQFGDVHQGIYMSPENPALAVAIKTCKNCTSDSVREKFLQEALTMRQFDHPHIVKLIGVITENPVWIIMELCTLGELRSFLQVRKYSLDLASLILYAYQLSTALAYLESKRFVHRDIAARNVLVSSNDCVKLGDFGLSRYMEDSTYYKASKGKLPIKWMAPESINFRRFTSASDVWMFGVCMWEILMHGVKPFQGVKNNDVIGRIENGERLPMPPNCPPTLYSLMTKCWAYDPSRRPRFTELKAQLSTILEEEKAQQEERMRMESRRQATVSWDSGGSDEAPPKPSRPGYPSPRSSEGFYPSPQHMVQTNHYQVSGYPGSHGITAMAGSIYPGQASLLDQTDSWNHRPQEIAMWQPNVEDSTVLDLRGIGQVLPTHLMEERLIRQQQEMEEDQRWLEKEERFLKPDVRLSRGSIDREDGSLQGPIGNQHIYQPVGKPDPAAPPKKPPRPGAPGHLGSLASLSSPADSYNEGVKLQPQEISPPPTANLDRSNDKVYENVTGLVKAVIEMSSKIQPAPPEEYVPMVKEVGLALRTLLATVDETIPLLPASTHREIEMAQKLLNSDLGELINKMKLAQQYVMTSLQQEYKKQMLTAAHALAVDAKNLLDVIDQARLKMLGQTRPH
Chain of Concanavalin-A (Canavalia ensiformis) (P02866 whole entry, looked up): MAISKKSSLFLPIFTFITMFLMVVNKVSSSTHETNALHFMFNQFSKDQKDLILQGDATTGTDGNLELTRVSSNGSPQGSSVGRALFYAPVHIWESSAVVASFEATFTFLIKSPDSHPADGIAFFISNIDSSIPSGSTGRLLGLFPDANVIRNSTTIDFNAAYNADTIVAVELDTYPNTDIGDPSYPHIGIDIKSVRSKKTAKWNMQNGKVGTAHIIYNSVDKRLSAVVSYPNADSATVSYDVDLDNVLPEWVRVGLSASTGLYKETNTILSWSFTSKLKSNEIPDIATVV
Chain of Albumin (Bos taurus) (P02769 whole entry, looked up): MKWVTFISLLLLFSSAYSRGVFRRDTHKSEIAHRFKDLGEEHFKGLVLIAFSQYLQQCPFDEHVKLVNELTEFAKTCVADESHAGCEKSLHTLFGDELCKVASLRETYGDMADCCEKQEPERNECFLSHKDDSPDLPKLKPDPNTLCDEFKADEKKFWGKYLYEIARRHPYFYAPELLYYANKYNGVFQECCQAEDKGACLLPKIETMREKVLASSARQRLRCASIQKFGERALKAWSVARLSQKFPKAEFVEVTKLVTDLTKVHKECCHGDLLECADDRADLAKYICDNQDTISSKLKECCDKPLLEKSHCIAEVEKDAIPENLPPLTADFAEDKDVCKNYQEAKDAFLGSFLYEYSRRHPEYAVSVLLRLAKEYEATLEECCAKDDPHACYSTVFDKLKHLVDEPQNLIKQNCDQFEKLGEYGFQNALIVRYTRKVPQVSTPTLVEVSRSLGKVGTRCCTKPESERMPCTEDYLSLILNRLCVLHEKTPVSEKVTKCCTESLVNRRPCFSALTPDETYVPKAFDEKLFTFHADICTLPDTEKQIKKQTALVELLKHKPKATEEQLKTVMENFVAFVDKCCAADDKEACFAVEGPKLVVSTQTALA
Chain of Fibroblast growth factor 2 (Homo sapiens) (P09038 whole entry, looked up): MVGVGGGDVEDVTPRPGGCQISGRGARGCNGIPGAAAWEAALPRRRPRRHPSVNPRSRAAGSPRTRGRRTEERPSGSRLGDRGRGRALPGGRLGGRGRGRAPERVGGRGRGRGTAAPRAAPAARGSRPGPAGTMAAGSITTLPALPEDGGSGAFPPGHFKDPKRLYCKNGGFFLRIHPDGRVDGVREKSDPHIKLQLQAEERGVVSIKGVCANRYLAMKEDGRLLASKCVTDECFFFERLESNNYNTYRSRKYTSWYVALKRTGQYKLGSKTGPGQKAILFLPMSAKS
Chain of Follistatin (Homo sapiens) (P19883 whole entry, looked up): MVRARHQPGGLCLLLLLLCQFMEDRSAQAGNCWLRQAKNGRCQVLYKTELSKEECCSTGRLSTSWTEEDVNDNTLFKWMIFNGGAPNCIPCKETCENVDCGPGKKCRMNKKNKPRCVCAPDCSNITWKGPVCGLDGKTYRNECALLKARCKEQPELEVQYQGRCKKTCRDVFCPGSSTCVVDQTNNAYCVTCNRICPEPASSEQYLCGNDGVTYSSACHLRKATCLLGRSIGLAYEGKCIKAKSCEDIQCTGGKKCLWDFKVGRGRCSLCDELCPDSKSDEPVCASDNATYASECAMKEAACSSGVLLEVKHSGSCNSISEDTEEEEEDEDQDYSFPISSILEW

Regarding `COCCOC(=O)N1C(=O)[C@@]2(c3cc(C#CC4=CCCCC4)ccc31)[C@H](C(N)=O)[C@H]1C(=O)O[C@H](c3ccccc3)[C@H](c3ccccc3)N1[C@@H]2c1ccc(O)cc1`, the composite z-score in assay [1] was 0.744; in assay [3], 0.116; in assay [4] it was 0.117; in assay [5], 0.433; in assay [6] it was 1.83; in assay [7], 0.322. In addition, the composite z-score worked out at 1.3 in [8]; 0.302 in assay [9]; 1.11 in assay [10]; 0.753 in assay [11]; 1.18 in assay [12]; 0.671 in assay [13]. Further, the composite z-score was 0.958 in [14]; 0.886 in assay [15]; 0.58 in assay [16]; 0.553 in assay [18]; 0.686 in assay [19]. Moreover, the composite Z-score in assay [2] was -0.158 (inactive). Also, the z-score in [17] is -1.1; in assay [20] it was -1.98 (inactive).
Take `CCCCCCc1nc(-c2ccc(-c3ccc(Cl)c(Cl)c3)o2)cc2c1[Si](C(C)C)(C(C)C)O[C@H]2c1ccccc1`: the composite z-score is 0.108 in [1]; -0.292 in [3]; -0.153 in [4]; 0.739 in assay [5]; 0.458 in [6]; -0.418 in [7]. For the same compound, the composite z-score in [8] was -0.472; in [9] it was -0.517; in assay [10], -0.131; in assay [11] it was -0.403; in [12], -0.73; in [13], -0.132. For the same compound, the composite z-score in [14] was -1.34; in assay [15], -0.348; in assay [16] it was -0.434; in [18], 0.0259; in [19], 1.04. The composite Z-score in assay [2] was 1.35 (inactive). The figures for the z-score in [17] and in [20] were -0.859 and 0.712 (inactive), respectively.
For `CCOC(=O)C1=CCC(c2ccc(F)cc2)N(S(=O)(=O)c2ccc(C)cc2)C1` (stereo not given), the composite z-score in assay [1] is 0.569; in assay [3] it was 0.0351; in assay [4], -0.113; in [5], 0.397; in assay [6], 0.75; in [7], 0.552. For the same compound, the composite z-score was 0.376 in [8]; 0.563 in assay [9]; 0.221 in assay [10]; -0.596 in assay [11]; 0.818 in assay [12]; 1.52 in assay [13]. Besides, the composite z-score in [14] is 0.265; in assay [15], 0.345; in [16] it was -0.287; in assay [18] it was 0.471; in [19], 0.764. Further, the composite Z-score in assay [2] was -0.297 (inactive). Further, the results for the z-score in [17] and in assay [20] were -0.231 and 1.4 (inactive), respectively.
In the case of `COC(=O)[C@@]1(Cc2ccc(OC)cc2)[C@H]2c3cc(C(=O)N4CCCC4)n(Cc4nc5ccccc5[nH]4)c3C[C@H]2CN1C(=O)c1ccccc1`, the composite z-score in assay [1] is 1.08; in assay [3], 0.537; in assay [4] it was 0.013; in assay [5] it was 0.78; in assay [6] it was 3.39; in assay [7], 1.13. The composite z-score is 1.32 in assay [8]; -0.45 in assay [9]; 0.174 in [10]; 2.01 in assay [11]; 1.24 in assay [12]; 1.64 in assay [13]. Moreover, the composite z-score in assay [14] was 1.05; in assay [15], 0.979; in [16] it was -0.202; in assay [18], -0.47; in assay [19] it was 1.14. Further, the composite Z-score in assay [2] is 0.234 (inactive). Also, the figures for the z-score in assay [17] and in assay [20] were 1.92 and 1.53 (inactive), respectively.
Take `COc1ccccc1CN1C(=O)c2ccccc2[C@@H](C(=O)NCc2ccccc2)[C@@H]1c1ccc(CO)cc1`: the composite z-score in assay [1] was 0.431; in assay [3], -0.293; in [4], -0.0984; in assay [5] it was 0.544; in [6] it was 1.15; in assay [7], 1.54. Also, the composite z-score was 1.09 in assay [8]; -0.353 in assay [9]; 0.305 in [10]; 1.99 in assay [11]; 0.464 in [12]; 0.377 in assay [13]. The composite z-score in assay [14] was determined as 0.688; in [15], 0.211; in assay [16], 0.546; in assay [18] it was 0.423; in assay [19], 0.397. Moreover, the composite Z-score in [2] was -0.549 (inactive). Moreover, the z-score was 1.03 in assay [17] and -0.898 (inactive) in [20].
